The full ranking holds about 33,000 sequences; the median of “E-score (-0.5 to 0.5)” is about -0.054, and the highest 2% start at about 0.39. Only a selection was taken, and the highest values are over-represented in it overall.
Biological target: Ylr278c (UniProt Q05854)
Test: PBM E-score (8-mer binding enrichment) (E-score (-0.5 to 0.5)); higher = stronger / more preferred TF binding
Conditions: protein concentration: 200 nM; construct: GST-DNA-binding domain
Procedure, shortened: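 PURExpress in vitro transcription/translation supplied GST-tagged yeast transcription factors, either full-length or DNA-binding domain. Applied at about 100-200 nM to universal all-10-mer Agilent arrays double-stranded by primer extension, the bound protein was detected with fluorescent anti-GST. E-scores, modified Wilcoxon-Mann-Whitney statistics, were given by the Universal PBM Analysis Suite to ungapped eight-base words pooled with their reverse complements after masliner normalisation.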

Sequence of UniProt Q05854 (Q05854 whole entry): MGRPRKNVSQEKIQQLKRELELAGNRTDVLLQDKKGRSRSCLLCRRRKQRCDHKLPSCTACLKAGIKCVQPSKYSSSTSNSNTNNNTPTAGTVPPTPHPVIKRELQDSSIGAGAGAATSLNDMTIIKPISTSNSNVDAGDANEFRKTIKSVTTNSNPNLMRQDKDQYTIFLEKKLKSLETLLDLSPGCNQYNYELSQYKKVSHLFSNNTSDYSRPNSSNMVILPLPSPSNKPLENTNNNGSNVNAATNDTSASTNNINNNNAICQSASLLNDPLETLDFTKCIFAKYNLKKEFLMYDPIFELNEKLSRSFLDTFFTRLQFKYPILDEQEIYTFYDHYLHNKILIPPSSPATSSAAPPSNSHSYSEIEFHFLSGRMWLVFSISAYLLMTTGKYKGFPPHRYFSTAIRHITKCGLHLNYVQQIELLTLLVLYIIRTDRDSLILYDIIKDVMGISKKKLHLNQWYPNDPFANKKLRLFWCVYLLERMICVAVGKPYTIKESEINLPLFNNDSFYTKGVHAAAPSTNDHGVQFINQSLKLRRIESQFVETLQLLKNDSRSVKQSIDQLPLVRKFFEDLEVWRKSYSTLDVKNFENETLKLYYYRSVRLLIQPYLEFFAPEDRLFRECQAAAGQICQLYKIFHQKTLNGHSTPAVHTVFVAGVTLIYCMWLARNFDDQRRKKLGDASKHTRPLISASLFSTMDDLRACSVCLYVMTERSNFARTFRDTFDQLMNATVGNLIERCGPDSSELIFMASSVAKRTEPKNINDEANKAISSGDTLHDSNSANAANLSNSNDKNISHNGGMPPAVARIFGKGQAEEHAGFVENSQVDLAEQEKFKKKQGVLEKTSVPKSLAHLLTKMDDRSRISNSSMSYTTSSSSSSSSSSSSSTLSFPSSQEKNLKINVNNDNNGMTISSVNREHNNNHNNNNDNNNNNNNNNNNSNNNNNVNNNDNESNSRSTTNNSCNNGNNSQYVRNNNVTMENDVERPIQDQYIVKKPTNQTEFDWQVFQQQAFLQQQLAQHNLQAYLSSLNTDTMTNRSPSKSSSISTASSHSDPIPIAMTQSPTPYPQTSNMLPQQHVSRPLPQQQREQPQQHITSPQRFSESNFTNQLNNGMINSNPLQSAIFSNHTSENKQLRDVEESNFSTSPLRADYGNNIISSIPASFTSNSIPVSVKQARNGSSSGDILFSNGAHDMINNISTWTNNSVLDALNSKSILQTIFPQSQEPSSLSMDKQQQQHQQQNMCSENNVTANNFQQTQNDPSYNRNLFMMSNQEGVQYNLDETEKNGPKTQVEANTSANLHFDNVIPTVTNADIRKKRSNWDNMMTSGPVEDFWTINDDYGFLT

| Sequence | PBM E-score |
| --- | --- |
| CATCCCCG | 0.396 |
| GCTGGAGA | -0.271 |
| CAGGCTGG | -0.0868 |
| GAGACTAC | 0.0263 |
| AGGAGGCC | -0.164 |
| CCCCGGGA | 0.378 |
| CAGGAGGC | -0.0031 |
| ATATGATA | 0.0821 |
| AGACGGAG | 0.392 |
| CCTCGGCG | 0.359 |
| CCCCGGCG | 0.348 |
| CATCCGGG | 0.3 |
| AGCGACTC | -0.142 |
| AACCTCCC | 0.0351 |
| GCTCGGAC | 0.382 |
| AAGTGCCT | -0.328 |
| TGGAGCAA | -0.111 |
| TCTCCTAA | -0.144 |
| CTGCAGCA | -0.151 |
| AGCGCGTA | -0.109 |
| ATAACTTG | -0.14 |
| CGTCGTTC | 0.137 |
| ATTTTCCA | 0.0304 |

| Sequence | PBM E-score |
| --- | --- |
| CCTCTACA | -0.252 |
| TGCCGGAA | 0.435 |
| ACCCGGTA | 0.161 |
| CCCCGGAA | 0.406 |
| CCCTTTAA | -0.0852 |
| CAGGAAAA | 0.00343 |
| CAGTCCAA | -0.218 |
| GAAGCCAA | 0.0199 |
| ATCCGCAC | 0.299 |
| ATATCCGA | 0.387 |
| AGGACGTC | 0.0253 |
| CGGAGAAG | 0.453 |
| ATTTGTCA | -0.182 |
| AGCAGCCA | -0.259 |
| AAACCGGT | 0.204 |
| ACAAGACA | -0.0802 |
| TAGTCCCA | -0.284 |
| GGGAGACC | -0.0886 |
| CTCAGGAC | -0.159 |
| AAGCGAAG | -0.0624 |
| TCGGACCA | 0.379 |
| CGTTCGCC | 0.145 |
| CAAAGGTC | -0.224 |

| Sequence | PBM E-score |
| --- | --- |
| GTACCGCA | 0.164 |
| CACTTCAC | -0.0647 |
| GATTCGAA | 0.102 |
| ATGGAGAA | 0.148 |
| AGGTCAAA | -0.237 |
| CCCGGCGC | 0.338 |
| AGAAGCCG | 0.241 |
| CCTCCGAG | 0.426 |
| GTCTCGGA | 0.385 |
| GCGGGATA | 0.266 |
| ATCCGTGG | 0.299 |
| GACCATGA | 0.0081 |
| CATCCCCA | -0.109 |
| GAGTTCCC | 0.0904 |
| GCCCGATA | 0.0679 |
| CCCTCCGA | 0.405 |
| GGAGTTAC | 0.399 |
| AGTCTCCC | 0.102 |
| AGGACTTA | -0.0757 |
| GTGGACAA | 0.124 |
| TCGGACGA | 0.271 |
| AGTCCCCC | -0.261 |
| GCCAAACC | 0.119 |

| Sequence | PBM E-score |
| --- | --- |
| ACAATGGT | -0.255 |
| CAGAGGAG | -0.243 |
| CTTGCAAA | 0.034 |
| CTTCCGCA | 0.198 |
| CTGAGAAG | -0.149 |
| AAGCTTGA | -0.0383 |
| AATAGATT | -0.0366 |
| GTCGGAGA | 0.444 |
| CGTCCGCA | 0.246 |
| GAGGCTTA | -0.0425 |
| GTCAAGAC | -0.133 |
| CCGGCGCC | 0.422 |
| AGCTACCC | -0.243 |
| AAGTGGTA | -0.0771 |
| CACCGGGA | 0.352 |
| CACTCCAA | 0.031 |
| CATCAGTA | -0.233 |
| ACCCCGAA | 0.392 |
| ATGCGGAG | 0.385 |
| ACTCCGCC | 0.475 |

Source: the supplement of paper PMC3334620
